Most compounds without a hit are left out; they make up all but 2.4% or so of the library.
Cruzain noTriton = cruzain (T. cruzi) inhibition without detergent; Potency, µM, inactives show max response, negative = inhibition, most hits filed as inhibitors; 2.3% of 200,000 active; purified cruzain, Z-FR-AMC fluorescence, no detergent; AID 1476; P25779;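 note: plate controls were enzyme without inhibitor for no effect and buffer without enzyme for full effect; nearly all actives have a fitted effect of over 40% in size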
Target sequence (P25779 123-467 limits assumed): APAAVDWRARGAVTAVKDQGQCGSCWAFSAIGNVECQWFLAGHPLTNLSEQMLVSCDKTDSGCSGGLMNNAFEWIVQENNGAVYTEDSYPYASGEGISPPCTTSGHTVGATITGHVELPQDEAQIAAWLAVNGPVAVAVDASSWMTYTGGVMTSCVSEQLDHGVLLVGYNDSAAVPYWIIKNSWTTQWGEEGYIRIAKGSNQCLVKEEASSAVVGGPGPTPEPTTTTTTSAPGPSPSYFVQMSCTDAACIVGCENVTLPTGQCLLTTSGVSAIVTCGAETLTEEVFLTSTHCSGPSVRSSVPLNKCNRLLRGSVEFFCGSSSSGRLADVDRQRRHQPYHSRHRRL
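Detergent-free condition (0.00005% Triton X-100) in acetate buffer pH 5.5 with DTT. 1.5 nM enzyme and compound were pre-mixed 15 min, then 2 uM Z-FR-AMC substrate added; reaction progress from fluorescence change between first and third reads (60 s).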
Cruzain inh Det = cruzain (T. cruzi) inhibition with detergent; P25779; purified cruzain, Z-FR-AMC fluorescence, 0.01% Triton; Potency, µM, without a hit: max response, negative = inhibition, actives largely listed as inhibitors; 0.43% of 200,000 active;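 note: plate controls were neutral wells for no effect and buffer without enzyme for full effect; nearly all actives have a fitted effect of over 40% in size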
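Sodium acetate buffer (100 mM, pH 5.5) containing 5 mM DTT and 0.01% Triton X-100 hosted 1.5 nM cruzain and test compound for 15 min at room temperature. Cleavage of 2 uM Z-FR-AMC was then tracked by fluorescence.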
Active calls of the source: *. Calls come from the whole dose curve; as a rule, active = well fitted curve in the direction sought with a large enough effect; inconclusive = small, poorly fitted or top-dose-only effect, or another doubt; inactive = no such curve, though single readings can be large; an effect the other way counts as inactive or inconclusive. Potency is the fitted concentration of half-maximal effect.

For Cc1ccc2[nH]c(CSc3nnc(NC(=O)c4ccc(Cl)cc4)s3)cc(=O)c2c1 the results were Cruzain noTriton -9% and Cruzain inh Det 5%.
For NC1(C(=O)NC2(C(=O)O)CCCC2)CCCC1 the results were Cruzain noTriton -2% and Cruzain inh Det 2%.
`COc1ccccc1C(=O)NC(=S)NNC(=O)c1sc2ccccc2c1Cl` gave Cruzain noTriton 2.5µM* and Cruzain inh Det 9%.
`CCOC(=O)c1nc(N2CCN(c3ccc(F)cc3)CC2)c2c(C)noc2n1` gave Cruzain noTriton -5% and Cruzain inh Det -2%.
For Cc1ccc(-c2nc3cc(NC(=O)c4cc(Br)ccc4Cl)ccc3o2)cc1 the results were Cruzain noTriton -26% and Cruzain inh Det -1%.
O=C(Nc1noc2ccccc12)c1cccc(Cl)c1Cl was read as Cruzain noTriton 25µM* and Cruzain inh Det -4%.
Screening COc1cc(OC)cc(-c2nc3ccccc3c(=O)o2)c1 returned Cruzain noTriton 16µM* and Cruzain inh Det 0%.
CC(C)[C@@H]1NC(=O)c2cc([N+](=O)[O-])cc(I)c2NCC[C@@H](C(N)=O)NC(=O)[C@H](CO)NC1=O was read as Cruzain noTriton inconclusive and Cruzain inh Det -11%.
Cc1ccc(S(=O)(=O)/C(=C/Cl)NC(=O)c2ccccc2)cc1 was read as Cruzain noTriton 25µM* and Cruzain inh Det 22µM*.
Cc1c(Cc2ccccc2)c(=O)oc2c(C)c(OCC(=O)Nc3ccc(C#N)cc3)ccc12 was read as Cruzain noTriton 13µM* and Cruzain inh Det -8%.
Screening COc1cc(C(=O)N2CCN(CCc3ccccn3)CC2)cc(OC)c1OC returned Cruzain noTriton 3% and Cruzain inh Det 0%.
Screening CCc1ccc(NC(=O)C(C)OC(=O)c2ccc(NS(=O)(=O)c3ccc(C)c([N+](=O)[O-])c3)cc2)cc1 (stereo not given) returned Cruzain noTriton 16µM* and Cruzain inh Det -1%.
COc1cc(NC(=O)Cn2cnc3c2c(=O)n(C)c(=O)n3C)c(OC)cc1Cl was read as Cruzain noTriton 2% and Cruzain inh Det 0%.
For O=S(=O)(c1ccccc1)n1nc(-c2ccc(Cl)cc2)nc1NCc1ccc(F)cc1 the results were Cruzain noTriton -19% and Cruzain inh Det -2%.
For CCc1ccc(-n2c(=O)c3ccccc3n(Cc3ccccc3C#N)c2=O)cc1 the results were Cruzain noTriton -2% and Cruzain inh Det -1%.
`CC1Cc2ccccc2N1C(=O)CSc1nnc(-c2ccccc2)c(-c2ccccc2)n1` (stereo not given) gave Cruzain noTriton 16µM* and Cruzain inh Det -1%.
Screening CCOC(=O)c1sc(NC(=O)CSc2nc3c(c(=O)n2-c2ccc(F)cc2)SCC3)c(C(=O)OCC)c1C returned Cruzain noTriton 25µM* and Cruzain inh Det -3%.
For O=C1N/C(=C/c2cccn2-c2ccccc2)C(=O)N1Cc1ccc(F)cc1 the results were Cruzain noTriton 13µM* and Cruzain inh Det -5%.
For O=C(Nc1cccc2cccnc12)c1ccc(F)cc1 the results were Cruzain noTriton -14% and Cruzain inh Det -2%.
For CCC(C)c1ccc(OCC(=O)Nc2ccc3[nH]c(=O)[nH]c3c2)cc1 (stereo not given) the results were Cruzain noTriton 25µM* and Cruzain inh Det -2%.
`O=C(Oc1ccc(OC(=O)c2ccco2)c(S(=O)(=O)c2ccc(Br)cc2)c1)c1ccco1` gave Cruzain noTriton 25µM* and Cruzain inh Det -1%.
Screening CC(/C=C1\SC(=S)N(CC(=O)N2CCN(c3ccccc3)CC2)C1=O)=C\c1ccccc1 returned Cruzain noTriton 10µM* and Cruzain inh Det -6%.
`COC1C(O)C(O)C(O)C(O)C1O` (stereo not given) gave Cruzain noTriton -5% and Cruzain inh Det 1%.
`O=P1(O)Oc2c(c(-c3ccccc3)cc3ccc4ccccc4c23)-c2c(-c3ccccc3)cc3ccc4ccccc4c3c2O1` gave Cruzain noTriton -4% and Cruzain inh Det 25µM*.
For Cc1cc(=O)n(Cc2ccc(F)cc2Cl)c2c1c(C)nn2-c1ccccc1 the results were Cruzain noTriton -4% and Cruzain inh Det -3%.
For COc1cc(NC(=O)NCCn2nnc3cc(S(=O)(=O)N(C)C)ccc32)cc(OC)c1 the results were Cruzain noTriton 6% and Cruzain inh Det 1%.
Screening Cc1ccc(CCNC(=O)C(CC(C)C)NS(=O)(=O)c2ccc3c(c2)oc(=O)n3C)cc1 (stereo not given) returned Cruzain noTriton -5% and Cruzain inh Det 0%.
Screening Cc1ccc2c(c1)N(C(=O)N1CCC(C(=O)NC3CCCCCC3)CC1)CC(C)O2 (stereo not given) returned Cruzain noTriton 1% and Cruzain inh Det -3%.
For CC(=O)Nc1ccc(N2N=C(C)C(N=Nc3ccccc3)C2=O)cc1 (stereo not given) the results were Cruzain noTriton inconclusive and Cruzain inh Det -5%.
Screening CCOC(=O)c1c(NC(=O)CSc2nc3ccccc3c(=O)n2-c2ccc(F)cc2)sc(C(C)=O)c1C returned Cruzain noTriton 7.9µM* and Cruzain inh Det -5%.
For COc1ccccc1CC(=O)Nc1ccc(-c2noc(COc3ccc(Cl)c(C)c3)n2)cc1 the results were Cruzain noTriton 25µM* and Cruzain inh Det 4%.
`COc1ccc(CNc2ncncc2-c2cccc(NS(C)(=O)=O)c2)c(OC)c1` gave Cruzain noTriton 1% and Cruzain inh Det 2%.
`CCOc1ccc(C2=NNC(c3cccs3)=Nc3ccc(OC)cc32)cc1` gave Cruzain noTriton inconclusive and Cruzain inh Det -12%.
`COc1cccc(/C=C/C(=C2/C(=O)N(c3ccccc3)N=C2C)c2ccccc2)c1OC` gave Cruzain noTriton -15% and Cruzain inh Det -4%.
CN1Cc2c(N)cccc2[C@H](c2ccccc2)C1 was read as Cruzain noTriton -5% and Cruzain inh Det 4%.
`CC(C)C(NC(=O)OCc1ccccc1)C(=O)O` (stereo not given) gave Cruzain noTriton -2% and Cruzain inh Det 7%.
`CCOC(=O)c1ccccc1NC(=O)COC(=O)CC(C)(C)CC1=NS(=O)(=O)c2ccccc2N1` gave Cruzain noTriton inconclusive and Cruzain inh Det -1%.
For Cc1ccc(CN(C(=O)COc2ccc(C(C)(C)C)cc2)C2CCS(=O)(=O)C2)o1 (stereo not given) the results were Cruzain noTriton inconclusive and Cruzain inh Det -10%.
Screening COc1ccc(OC)c(CCNc2nccn(-c3ccc(C)c(C)c3)c2=O)c1 returned Cruzain noTriton 2% and Cruzain inh Det -3%.
Screening CCc1ccccc1NC(=O)c1ccc2c(c1)N(Cc1cc(C)ccc1C)C(=O)c1ccccc1S2(=O)=O returned Cruzain noTriton 16µM* and Cruzain inh Det 0%.
For Cc1ccccc1OCC(=O)NCC(c1ccc(Cl)cc1)N1CCOCC1 (stereo not given) the results were Cruzain noTriton inconclusive and Cruzain inh Det -4%.
CCCCCC(=O)Nc1nc(C)c(-c2csc(Nc3cc(Cl)ccc3OC)n2)s1 was read as Cruzain noTriton 3.2µM* and Cruzain inh Det 0%.
`O=C(Nc1nc2c(F)cccc2s1)c1ccc2c(c1)OCCO2` gave Cruzain noTriton -6% and Cruzain inh Det -4%.
CN(C)C(=O)c1ccc2c(c1[N+](=O)[O-])C(=O)c1ccccc1C2=O was read as Cruzain noTriton -11% and Cruzain inh Det 0%.
O=C(Nn1c(O)c(C=C2N=c3ccccc3=N2)sc1=S)c1ccccc1Cl was read as Cruzain noTriton -29% and Cruzain inh Det -13%.
Screening CCOC(=O)c1c(C)[nH]c(C(=O)COC(=O)CCC2CCCC2)c1C returned Cruzain noTriton 16µM* and Cruzain inh Det 8%.
For COc1cc(CCNC(=O)c2ccc3c(c2)c(C)c(C)n3Cc2cccc(C)c2)cc(OC)c1OC the results were Cruzain noTriton -8% and Cruzain inh Det -1%.

High-throughput results (PubChem BioAssay)
